# Inconclusive results are not listed. Active and inactive are the calls of the source. The call rests on the fitted dose curve; in most records, active means well fitted cell-killing curve with a large enough effect; inconclusive means small, poorly fitted or top-dose-only effect; inactive means no such curve, though single readings can be large or run the other way.
# Assay: qHTS of pediatric cancer cell lines to identify multiple opportunities for drug repurposing: Primary screen for MG 63 (6-TG R) cells (AID 1347105); further: nearly all actives have a fitted effect of over 50% in size
# Conditions: MG 63 (6-TG R) viability, CellTiter-Glo, 48 h; series mostly up to 46 µM; activity change, negative = cytotoxic: at the top concentration
# Excerpt: Drug repurposing or repositioning has been offered as a strategy for drug development in oncology programs. This approach has special potential for childhood cancers and other rare or orphan diseases, where the expected return on new drug development has been a disincentive to pharmaceuticals. […] In this project we exploit the poly-pharmacology of drugs to discover new indications via phenotypic screening of a panel of 19 well-characterized cell lines derived from solid tumors seen in children and adolescents. The goal is to identify approved drugs with previously unrecognized anticancer properties that has the potential to reveal new mechanisms and biological processes involved in carcinogenesis or drug resistance. We employed a titration-based paradigm (quantitative high-throughput screening or qHTS), where all compounds were tested at multiple concentrations for their effect on cell viability. Concentration-response curves (CRCs) were derived directly from the primary screen, and both potency and efficacy values were used to identify compounds with robust bioactivity profiles. We screened the NIH Chemical Genomics Center (NCGC) Pharmaceutical Collection (NPC) and Mechanism Interrogation Plate (MIPE) small molecule collections of approved and investigational compounds against these cell lines; and measured metabolically active cells after 48 hours of compound treatment as a proxy for cell viability. […] Assay Submitter: Nathalia J. Martinez, National Center for Advancing Translational Sciences, National Institutes of Health, Rockville, MD, USA; email: natalia.martinez@nih.gov Shen, M et al. Quantitative high-throughput phenotypic screening of pediatric cancer cell lines identifies multiple opportunities for drug repurposing. Oncotarget 2017 Dec 19;9(4):4758-4772. PMID 29435139.
# The cells were obtained from University of North Carolina (UNC), Pediatric Preclinical Testing Program (PPT), and Coriell Institute (CI). qHTS cell viability assay: Cells were assayed in growth media at a density of 500-1,000 cells/well. Five microliters of cells were dispensed into 1,536-well, white, solid-bottom, TC-treated plates (Greiner Bio One) using a multidrop dispenser and incubated at 37 degrees C, 5% CO2, under a humidified atmosphere for 5 hours. Twenty-three nanoliters of compounds and controls (neutral control DMSO or positive control bortezomib at final concentration of 2.3 µM) were subsequently transferred by Kalypsys pintool. For primary screens, the MIPE collection was tested at 11-point dilutions (final concentrations range from 0.78 nM to 46 µM) and the NPC collection at 8-point dilutions (final concentrations range from 0.59 nM to 46 µM). Compounds tested in follow-up screens were assayed at 11-point dilutions. Cells were incubated for 48 hours, followed by addition of 3 µL of CellTiter-Glo (Promega). After a 15 min incubation at room temperature, samples were analyzed for luminescence intensity using a ViewLux High-throughput CCD imager equipped with clear filters.
# On the % scale 0 is the no-effect control and ±100 the full control effect; potency means the concentration at half of the fitted maximal effect.
SMILES,"activity change, negative = cytotoxic",Potency
CC1(C)[C@@H]2CC[C@@]1(C)C(=O)C2,-15.9% (inactive),
O=S(=O)(O)NC1CCCCC1,-23% (inactive),
N[C@H]1C(O)O[C@H](CO)[C@@H](O)[C@@H]1O (stereo not given in full),-21.4% (inactive),
Cc1cc2nc3c(=O)[nH]c(=O)nc-3n(C[C@H](O)[C@H](O)[C@H](O)CO)c2cc1C,-9.03% [at 16.1 µM] (inactive),
O=Cc1ccccc1C=O,-13.8% (inactive),
CC1(C)CO[C@@H](CC(=O)O)CN1,-13.3% (inactive),
NC1[C@H]2CN(c3nc4c(cc3F)c(=O)c(C(=O)O)cn4-c3ccc(F)cc3F)C[C@@H]12 (stereo not given in full),-13.6% (inactive),
CC(C)(C)C(=O)NCCCC(=O)O,1.08% (inactive),
CC1=C(C/C=C(\C)CCC[C@H](C)CCC[C@H](C)CCCC(C)C)C(=O)c2ccccc2C1=O,-3.5% (inactive),
Cc1cc(CC(=O)O)n(C)c1C(=O)c1ccc(Cl)cc1,-13.1% (inactive),
CCN(CC)CCNC(C(=O)OCCC(C)C)c1ccccc1 (stereo not given),-16.8% (inactive),
COC(=O)C1=C(C)NC(C)=C(C(=O)OC)C1c1ccccc1[N+](=O)[O-],-28.6% (inactive),
CCCCc1ncc(/C=C(\Cc2cccs2)C(=O)O)n1Cc1ccc(C(=O)O)cc1,-7.33% (inactive),
Cc1cc(O)cc2c1O[C@](C)(CCC[C@H](C)CCC[C@H](C)CCCC(C)C)CC2,-3.02% (inactive),
NCCNCCNCCN,-3.83% (inactive),
CCC(=O)c1ccc(O)cc1,6.12% (inactive),
CCCn1cnc2c1c(=O)n(CCCCC(C)=O)c(=O)n2C,-26.2% (inactive),
CS(=O)(=O)c1ccc([C@@H](O)[C@@H](CF)NC(=O)C(Cl)Cl)cc1,37% (inactive),
c1ccc(CN(CC2=NCCN2)c2ccccc2)cc1,-16.7% (inactive),
CC(C)C(=O)c1c(C(C)C)nn2ccccc12,-1.46% (inactive),

SMILES,"activity change, negative = cytotoxic",Potency
CC(C)(C(=O)O)c1ccc(C(O)CCCN2CCC(C(O)(c3ccccc3)c3ccccc3)CC2)cc1 (stereo not given),-19.1% (inactive),
OCC(O)CN1CCN(c2ccccc2)CC1 (stereo not given),-24.4% (inactive),
O=c1cc(CO)occ1O,-11.7% (inactive),
CC(O)CN(CCN(CC(C)O)CC(C)O)CC(C)O (stereo not given),-17.6% (inactive),
Nc1ccc(S(=O)(=O)NC(=O)c2ccccc2)cc1,-18.2% (inactive),
CC1CC(OC(=O)C(O)c2ccccc2)CC(C)(C)N1C (stereo not given),-16.6% (inactive),
COC(=O)[C@H]1[C@H]2C[C@@H]3c4[nH]c5cc(OC)ccc5c4CCN3C[C@H]2C[C@@H](OC(=O)COc2ccc(OC)cc2)[C@@H]1OC,-23.1% (inactive),
Cc1cccc(C)c1NC(=O)CN(CC(=O)O)CC(=O)O,-6.67% (inactive),
CCN(CC)CCNC(=O)c1cc(Cl)c(N)cc1OC,-3.82% (inactive),
CN1CCOC(c2ccccc2)c2ccccc2C1 (stereo not given),-14.4% (inactive),
O=C1NS(=O)(=O)c2ccccc21,11.1% (inactive),
CN(C)CCN(Cc1ccccc1)c1ccccn1,-3.64% (inactive),
CCCCOC(=O)c1ccc(O)cc1,-16.2% (inactive),
CN(C)CCCO[C@@H]1[C@H]2OC(C)(C)O[C@H]2O[C@@H]1C(O)CO (stereo not given in full),9.87% (inactive),
NS(=O)(=O)c1cc2c(cc1Cl)NC(CSCc1ccccc1)=NS2(=O)=O,-19.3% (inactive),
O=C(Oc1ccccc1C(=O)O)c1ccccc1O,-3.34% (inactive),
CC12CCC(CC1)C(C)(C)O2,1.86% (inactive),
COc1cc(C(=O)N2CCOCC2)cc(OC)c1OC,-9.22% (inactive),
Oc1ccc(C(O)CNCCCCCCNCC(O)c2ccc(O)c(O)c2)cc1O (stereo not given),-18.5% (inactive),
Cc1c(O)cccc1C(=O)N[C@@H](CSc1ccccc1)[C@H](O)CN1C[C@H]2CCCC[C@H]2C[C@H]1C(=O)NC(C)(C)C,,26.6 µM (active)

# Source: PubChem BioAssay (NCATS)
